# Inconclusive results are not listed. Positions of bridges follow the written chain, without caps; N, C: chain ends. Non-standard residues stand in square brackets, D forms with d. Residues, ends and D or L forms follow the SMILES beside them. ξ: configuration not given here. *: point of attachment. Octanoyl(6-Me) = CCC(C)CCCCC(=O)*; ξThr(3R) = C[C@@H](O)C(N)C(=O)O; dDab = NCC[C@@H](N)C(=O)O; Dab = NCC[C@H](N)C(=O)O
# Assay: qHTS for identification of novel therapeutic agents for treatment of microphthalmiaassociated transcription factor (MiT) renal cell carcinoma (RCC) (AID 1963991)
# Settings: CellTiter-Glo, 48 h, stronger effect = lower value
# Procedure, shortened: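 Three TFE3-fusion RCC cell lines (UOK109, UOK124, UOK145), 500 cells/well, were exposed to the 1912-compound MIPE 4.0 library for 48 hours at 37 C. Viability was read by CellTiter-Glo luminescence, normalised to DMSO (100%) and empty wells (0%), with 11-concentration curve fits.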
# [1] = TFE3-RCC UOK109 viability, measured here: UOK109 Z-AUC
# [2] = TFE3-RCC viability, measured here: UOK124 Z-AUC
# [3] = TFE3-RCC viability, measured here: UOK145 Z-AUC
structure (smiles),measurement,setting,value
Cc1ccccc1C(=O)Nc1ccc(C(=O)N2CCCC(O)c3cc(Cl)ccc32)c(C)c1 (stereo not drawn),z-score,[1],-0.031
same,z-score,[2],0.501
same,z-score,[3],0.525
CC(=O)OC[C@@H]1O[C@@H](n2ccc(=O)[nH]c2=O)[C@H](OC(C)=O)[C@H]1OC(C)=O,z-score,[1],0.396
same,z-score,[2],1.22
same,z-score,[3],0.244
O=C(C=CC=Cc1ccc2c(c1)OCO2)N1CCCCC1,z-score,[1],0.531
same,z-score,[2],0.306
same,z-score,[3],0.432
CN(N=O)C(=O)N[C@H]1C(O)OC(CO)[C@@H](O)[C@H]1O (stereo partly drawn),z-score,[1],0.19
same,z-score,[2],0.37
same,z-score,[3],-0.505
CC(=O)O[C@H]1C[C@@H]2CC[C@H]3[C@H]4C[C@H]([N+]5(C)CCCCC5)[C@@H](OC(C)=O)[C@@]4(C)CC[C@@H]3[C@@]2(C)C[C@H]1N1CCCCC1,z-score,[1],0.765
same,z-score,[2],0.686
same,z-score,[3],-3.76
O=C1c2cccc(O)c2C(=O)c2c(O)cc(CO)cc21,z-score,[1],0.181
same,z-score,[2],0.143
same,z-score,[3],0.0189
Cn1cc(C[C@@H](N)C(=O)O)c2ccccc21,z-score,[1],1.28
same,z-score,[2],1.02
same,z-score,[3],1.04
CC(C)OC(=O)[C@H](C)N[P@](=O)(OC[C@H]1O[C@@H](n2ccc(=O)[nH]c2=O)[C@](C)(F)[C@H]1O)Oc1ccccc1,z-score,[1],0.488
same,z-score,[2],1.3
same,z-score,[3],0.519
CC(C)(C)[C@H](NC(=O)c1ccc(N)c(Cl)c1)C(=O)N1CCC[C@@H]1C(=O)N[C@H](C#N)CC(=O)O,z-score,[1],1.53
same,z-score,[2],2.68
same,z-score,[3],2.13
CC(Cc1ccc(O)c(O)c1)(NN)C(=O)O (stereo not drawn),z-score,[1],0.533
same,z-score,[2],0.304
same,z-score,[3],0.315
Nc1ccn(C[C@@H](CO)OCP(=O)(O)O)c(=O)n1,z-score,[1],1.6
same,z-score,[2],1.03
same,z-score,[3],1.52
CCCc1nc(C(C)(C)O)c(C(=O)O)n1Cc1ccc(-c2ccccc2-c2nn[nH]n2)cc1,z-score,[1],1.09
same,z-score,[2],0.526
same,z-score,[3],0.646
CCC(C)CCCCC(=O)N[C@@H](CCN)C(=O)NC(C(=O)N[C@H](CCN)C(=O)N[C@@H]1CCNC(=O)C([C@@H](C)O)NC(=O)[C@@H](CCN)NC(=O)[C@@H](CCN)NC(=O)[C@@H](CC(C)C)NC(=O)[C@H](Cc2ccccc2)NC(=O)[C@H](CCN)NC1=O)[C@@H](C)O (stereo partly drawn) ({Octanoyl(6-Me)}-[Dab][ξThr(3R)][dDab][dDab][Dab]F[dL][dDab][dDab][ξThr(3R)]; lactam 4-C),z-score,[1],0.782
same,z-score,[2],0.881
same,z-score,[3],0.703
O=C(O)C(=O)Nc1cccc(C2=NN=N[N]2)c1,z-score,[1],0.225
same,z-score,[2],0.525
same,z-score,[3],0.0651
C[C@@H]1CC[C@@]2(OC1)OC1CC3C4CC=C5CC(O)CCC5(C)C4CCC3(C)C1[C@@H]2C (stereo partly drawn),z-score,[1],0.586
same,z-score,[2],0.304
same,z-score,[3],0.634
O=C(NNC(=O)c1ccc(CNS(=O)(=O)c2ccc(F)c(Cl)c2)cc1)c1ccccc1,z-score,[1],0.375
same,z-score,[2],0.329
same,z-score,[3],0.518
Cc1cncc2cccc(S(=O)(=O)N3CCCN(C(=O)CN)C[C@@H]3C)c12,z-score,[1],1.38
same,z-score,[2],0.196
same,z-score,[3],0.7
CC1(C)[C@H](O[C@H]2O[C@H](C(=O)O)[C@@H](O)[C@H](O)[C@H]2O[C@@H]2O[C@H](C(=O)O)[C@@H](O)[C@H](O)[C@H]2O)CC[C@@]2(C)[C@H]1CC[C@]1(C)[C@H]2C(=O)C=C2[C@H]3C[C@@](C)(C(=O)O)CC[C@]3(C)CC[C@]21C,z-score,[1],0.831
same,z-score,[2],0.728
same,z-score,[3],0.774
C=C1C[C@@]2(O)O[C@@]3(C[C@H]2C(C)C)[C@H](C)CC[C@H]13,z-score,[1],0.729
same,z-score,[2],0.339
same,z-score,[3],0.0529
CCCCCCCCCCCCc1ccc(S(=O)(=O)Nc2nncs2)cc1,z-score,[1],1.37
same,z-score,[2],2.17
same,z-score,[3],1.03
O=C(c1ccc(F)cc1)N1CCC[C@H](c2nc(-c3ccc(F)cc3)no2)C1,z-score,[1],1.39
same,z-score,[2],0.757
same,z-score,[3],0.391
NC(=O)c1ncn([C@@H]2O[C@H](CO)[C@@H](O)[C@@H]2O)c1N,z-score,[1],0.684
same,z-score,[2],0.695
same,z-score,[3],0.605
CC[C@H]1OC(=O)[C@H](C)[C@@H](O[C@H]2C[C@@](C)(OC)[C@@H](O)[C@H](C)O2)[C@H](C)[C@@H](O[C@@H]2O[C@@H](C)C[C@H](N(C)C)[C@@H]2O)[C@](C)(O)C[C@@H](C)C(=O)[C@H](C)[C@@H](O)[C@]1(C)O,z-score,[1],0.677
same,z-score,[2],0.444
same,z-score,[3],0.443
CC(=O)N[C@H]1[C@@H]([C@H](O)[C@H](O)CO)OC(C(=O)O)=C[C@@H]1N=C(N)N,z-score,[1],0.312
same,z-score,[2],0.639
same,z-score,[3],0.195
Nc1ccn(C2CO[C@H](CO)O2)c(=O)n1 (stereo partly drawn),z-score,[1],1.41
same,z-score,[2],1.05
same,z-score,[3],1.04
CC(C)(O)[C@H]1CC[C@@](C)([C@H]2[C@@H](O)C[C@@]3(C)[C@@H]4C[C@H](O[C@@H]5O[C@H](CO)[C@@H](O)[C@H](O)[C@@H]5O)[C@H]5C(C)(C)[C@@H](O[C@@H]6OC[C@@H](O)[C@H](O)[C@@H]6O)CC[C@@]56C[C@@]46CC[C@]23C)O1,z-score,[1],0.913
same,z-score,[2],0.41
same,z-score,[3],0.699

# From PubChem BioAssay (NCATS)
